Screening data as filed in PubChem BioAssay.
A selection: hits, their analogues and other compounds. The true share with any hit is near 8.3%.
MCF10A rerep: inducers of DNA re-replication in MCF 10A breast cells; hit rate 2.9% among 350,000; Potency, µM (series often up to 46.1 µM), most hits filed as activators; MCF 10A DNA re-replication, Hoechst nuclear intensity, 48 h; note: nearly all actives have a fitted effect of over 50% in size
SW480 rereplic: induces DNA re-replication in SW480 colon adenocarcinoma cells. AID 624297. SW480 DNA re-replication, Hoechst DNA content imaging, 48 h. hit rate 1.8% among 340,000. Potency, µM (titrated, usually from 46.1 µM), most hits filed as activators; note: nearly all actives have a fitted effect of over 55% in size
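Compounds, transferred as 23 nL by pin tool, were incubated with cells for 48 hr; DNA content per nucleus was then quantified by Hoechst staining and fluorescence plate imaging.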
BCR signal inh: chronic active BCR signaling inhibition | ABC-DLBCL IkBa-CBG/CBR reporter, luminescence ratio, 4 h | Potency, µM (highest dose often 46.1 µM), most hits filed as inhibitors | hit rate 0.05% among 340,000; active = well fitted inhibition curve with a large enough effect in the signal ratio, with a control signal flat, not every such curve was filed as active; inconclusive = small, poorly fitted or top-dose-only effect, or effect the other way, or a change in a side signal; the % refers to the signal ratio
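TMD8 ABC-DLBCL cells carrying doxycycline-inducible green luciferase fused to IkappaBalpha plus unfused red luciferase were exposed to compounds (up to 46 uM) for 4 hrs at 37C. Activity came from the overlap-corrected green/red luminescence ratio.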
VP16 counter: inhibits Gal4-VP16 luciferase reporter, ROR gamma counter-screen; Drosophila S2 Gal4-VP16 UAS-luciferase, luminescence, 20 h; hit rate 3.5% among 310,000; Potency, µM (titrated, usually from 53.6 µM), usual class: inhibitors;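 note: Gal4-VP16 expression switched on by copper sulfate through the metallothionein promoter; nearly all actives have a fitted effect of over 50% in size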
Giardia killer: Giardia lamblia killing. AID 540267. Giardia lamblia trophozoite viability. activity change, % at 7.66 µM, hits read low. hit rate 0.15% among 340,000; in the data active = activity change below about -80%; inconclusive = between about -30% and that limit;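 note: parasites exposed to compound for two days anaerobically before the ATP read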
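Giardia lamblia trophozoites (100 cells/well) were incubated with compounds for 48 h at 37 deg C under anaerobic conditions. Viability was read as ATP content by one-step luminescence after 15-30 min at room temperature.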
RORg inh: blocks mouse ROR gamma transcriptional activity | P51450 | AID 2551 | hit rate 5.4% among 310,000 | Potency, µM (top dose mostly 53.6 µM), actives largely listed as inhibitors | Drosophila S2 Gal4-RORgamma UAS-luciferase reporter, 20 h; note: nearly all actives have a fitted effect of over 60% in size
Target sequence (P51450 whole entry, looked up, the tested form may be a part): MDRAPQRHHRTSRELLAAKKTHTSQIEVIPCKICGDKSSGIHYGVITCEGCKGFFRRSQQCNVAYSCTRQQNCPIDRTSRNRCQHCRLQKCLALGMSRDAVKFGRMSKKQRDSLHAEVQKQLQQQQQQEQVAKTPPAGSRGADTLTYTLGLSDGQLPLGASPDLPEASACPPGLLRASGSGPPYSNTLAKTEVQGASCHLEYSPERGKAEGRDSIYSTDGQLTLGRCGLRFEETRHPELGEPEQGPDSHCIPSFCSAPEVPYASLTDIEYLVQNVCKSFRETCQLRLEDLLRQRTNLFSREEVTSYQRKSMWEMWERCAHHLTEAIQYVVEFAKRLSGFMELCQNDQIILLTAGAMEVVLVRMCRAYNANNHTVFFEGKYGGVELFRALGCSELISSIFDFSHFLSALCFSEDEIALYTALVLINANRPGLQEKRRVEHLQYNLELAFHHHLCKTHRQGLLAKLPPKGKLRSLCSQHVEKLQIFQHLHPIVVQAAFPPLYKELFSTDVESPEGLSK
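Stable Schneider cell line, Gal4 DNA-binding domain fused to ROR gamma, UAS-luciferase. Cmpd 1 hr RT → CuSO4 700 uM final → 20 hr RT → luciferase reagent 10 min → luminescence.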
Each line names hits and unclear results; the compound was inactive in the other large screens; ! = not active in a repeat. Unless noted, calls come from the whole dose curve; as a rule, active = well fitted curve in the direction sought with a large enough effect; inconclusive = small, poorly fitted or top-dose-only effect, or another doubt; inactive = no such curve, though single readings can be large; an effect the other way counts as inactive or inconclusive.

CC(=O)c1cccc(NC(=O)c2noc3c2CCc2ccccc2-3)c1	MCF10A rerep inconclusive, BCR signal inh inconclusive, VP16 counter 2.24µM, RORg inh 0.708µM
C[C@@]12CCC3c4ccc(O)cc4CCC3C1CCC2O (some centres not stated)	RORg inh inconclusive (no result: MCF10A rerep, SW480 rereplic, BCR signal inh, Giardia killer)
CCN(CC(=O)N1CCN(Cc2ccccc2)CC1)S(=O)(=O)c1ccc(C)cc1	none
CCOc1ccccc1C1C2=C(COC2=O)Nc2cc3c(cc21)OCO3 (configuration not stated)	MCF10A rerep inconclusive, SW480 rereplic 0.92µM, BCR signal inh inconclusive
COc1ccc(-c2nnc(-c3ccc(N(C)C)cc3)o2)cc1	MCF10A rerep inconclusive, RORg inh 0.79µM (no result: BCR signal inh)
CCNc1nc(=S)nc(NCc2ccccc2)[nH]1	VP16 counter 7.08µM, RORg inh 3.16µM (no result: MCF10A rerep, SW480 rereplic, Giardia killer)
CN(CC(=O)NCc1cccnc1)S(=O)(=O)c1ccc(F)cc1	none
NC(=O)CCCn1c(C(=O)c2ccc(Cl)cc2)c2ccc([N+](=O)[O-])cc2[n+]1[O-]	SW480 rereplic inconclusive, BCR signal inh inconclusive, Giardia killer -87 (no result: VP16 counter, RORg inh)
COc1ccc(-c2cc(-c3ccc(OC)c(OC)c3)n[nH]2)c(O)c1	MCF10A rerep inconclusive, BCR signal inh inconclusive, VP16 counter inconclusive, RORg inh 4µM
Cc1cccc(N2CC(C(=O)NC3CCCCCC3)CC2=O)c1C (configuration not stated)	none (no result: VP16 counter, RORg inh)
Cc1ccc(Cn2c(O)c(N=NC(=S)Nc3ccccc3F)c3ccccc32)cc1	VP16 counter 7.1µM, RORg inh 4µM
CCCCCC(=O)NC(=S)Nc1ccc(N2CCCCC2)c(Cl)c1	MCF10A rerep inconclusive, BCR signal inh inconclusive, VP16 counter 7.1µM, RORg inh 1.6µM
O=C(NNc1ccccc1)Nc1cc(Cl)ccc1Cl	MCF10A rerep inconclusive, SW480 rereplic inconclusive (no result: BCR signal inh, VP16 counter, RORg inh)
Cc1sc2ncnc(N/N=C/c3ccc(O)cc3)c2c1C	BCR signal inh inconclusive, VP16 counter 4.47µM, RORg inh 15.8µM
CCC1CCCCN1S(=O)(=O)c1ccc(C(=O)Nc2nnc(-c3cccs3)o2)cc1 (configuration not stated)	MCF10A rerep inconclusive, SW480 rereplic inconclusive, VP16 counter 0.32µM, Giardia killer inconclusive, RORg inh 0.32µM
Cc1ccc(C(=O)N2CCCC(C(F)(F)F)C2)cc1S(=O)(=O)N1CCOCC1 (configuration not stated)	SW480 rereplic inconclusive, BCR signal inh inconclusive (no result: VP16 counter, RORg inh)
S=C(NNc1ccc2ccccc2c1)NC1CCCCC1	MCF10A rerep 4.61µM, SW480 rereplic inconclusive, BCR signal inh inconclusive, VP16 counter 2.82µM, RORg inh 2.82µM
COc1ccc(C(=O)ON=C2C=C(C)C(=O)C(C)=C2)cc1	SW480 rereplic inconclusive
O=S(=O)(N1CCCCC1)N1CCN(c2cc(Cl)ccc2Cl)CC1	none
O=C(CS(=O)(=O)c1cn(CC(=O)N2CCOCC2)c2ccccc12)NCc1ccc(F)cc1	none
CC(NC(=O)CCNC(=O)c1ccc(Br)cc1)c1ccc(S(N)(=O)=O)cc1 (configuration not stated)	none (no result: VP16 counter, RORg inh)
O=C(Nc1ccc2oc(-c3ccccc3F)nc2c1)c1ccccc1F	Giardia killer inconclusive
COc1ccc(C(=O)c2nccc3cc(OC)c(OC)cc23)cc1OC	none (no result: VP16 counter, RORg inh)
COc1ccc(NS(=O)(=O)c2ccc(-c3coc(C)n3)cc2)cc1OC	VP16 counter 1.4µM, RORg inh inconclusive
O=C(c1ccccc1)C(CN1CCCCC1)c1ccccc1 (configuration not stated)	MCF10A rerep 4.1µM, SW480 rereplic 1.5µM (no result: BCR signal inh, VP16 counter, RORg inh)
CC(=O)c1c(C)[nH]c(C(=O)N2CCN(c3ccc(F)cc3)CC2)c1C	none
CC(=O)[C@]1(O)CCC2C3CCC4=CC(=O)CC[C@@]4(C)C3CC[C@]21C (some centres not stated)	none (no result: MCF10A rerep, SW480 rereplic, BCR signal inh, Giardia killer)
CCC(C)c1ccc(NC(=S)N2CCN(c3ccccn3)CC2)cc1 (configuration not stated)	BCR signal inh inconclusive, VP16 counter 13µM, RORg inh inconclusive
Cc1cnn(C(=S)NCC2CCCO2)c1 (configuration not stated)	VP16 counter inconclusive, RORg inh 14µM
CCN(CC)c1ccc(NC(=O)c2ccco2)cc1	VP16 counter inconclusive, RORg inh inconclusive
CN1C(=O)CS/C1=N\NC(=O)COc1cccc2cccnc12	MCF10A rerep inconclusive
CC(=O)c1ccc(NC(=S)Nc2cccc(Cl)c2C)cc1	VP16 counter inconclusive, RORg inh 11.2µM
CN1CCN(Cc2cc(COCc3ccccc3)c3cccnc3c2O)CC1	MCF10A rerep inconclusive, SW480 rereplic 6.3µM, BCR signal inh inconclusive, VP16 counter 1.3µM, RORg inh 2µM
Cc1cccc(C(C#N)c2nc3ccccc3nc2C(F)(F)F)c1 (configuration not stated)	none (no result: BCR signal inh, VP16 counter, RORg inh)
O=C(NN=C1CCN(Cc2ccccc2)CC1)c1ccccc1O	SW480 rereplic inconclusive, BCR signal inh inconclusive, VP16 counter inconclusive, RORg inh 10µM
Cc1cc(C)n2nc(C(=O)N/N=C/c3cccc(Cl)c3)nc2n1	none
CC(=O)c1ccccc1NC(=O)CSc1n[nH]c(=O)n1C1CC1	BCR signal inh inconclusive (no result: VP16 counter, RORg inh)
COC(=O)c1ccc(Oc2cc(C)nc(-n3nc(C)cc3C)n2)cc1	MCF10A rerep 2.1µM, SW480 rereplic 0.82µM, BCR signal inh inconclusive, VP16 counter 3.2µM, RORg inh 0.28µM
O=C(Oc1c(CN2CCOCC2)cc(Cl)c2cccnc12)c1ccccc1F	MCF10A rerep 18µM, SW480 rereplic 6.5µM, BCR signal inh 3.5µM, VP16 counter 2.2µM, RORg inh 1.1µM
Cn1c2c(c3cnc4cc(Cl)ccc4c31)CNCC2	none (no result: MCF10A rerep, SW480 rereplic, BCR signal inh, VP16 counter, RORg inh)
N=c1n(CCN2CCCCC2)c2ccccc2n1CC(O)c1ccc(Cl)c(Cl)c1 (configuration not stated)	MCF10A rerep inconclusive, BCR signal inh inconclusive, VP16 counter inconclusive
Cc1ccccc1NC(=O)Cc1nnc(SCC(=O)N2CCOCC2)n1C	none (no result: VP16 counter, RORg inh)
COc1cc(NC(=S)N2CCc3ccccc3C2)cc(OC)c1	VP16 counter inconclusive, RORg inh 14µM
COc1ccc(-c2nnc(SCC(=O)Nc3cccc(Cl)c3)o2)cc1	MCF10A rerep inconclusive, VP16 counter inconclusive
O=[N+]([O-])c1ccccc1CN1CCN(Cc2ccc3ccccc3c2)CC1	none
CCOC(=O)C(=O)N/N=C/c1ccco1	MCF10A rerep inconclusive
CC1CCN(C(=O)COC(=O)c2ccc([N+](=O)[O-])o2)CC1	SW480 rereplic 20.6µM (no result: VP16 counter, RORg inh)
Cc1cc2ccccn2c1C(=S)NC(=O)c1ccccc1	VP16 counter 3.5µM, RORg inh 3.2µM
Cn1c2ccccc2c2cnn(CC(=O)N3CCCCC3)c(=O)c21	none
COc1cc(/C=N/NC(=O)c2cccc([N+](=O)[O-])c2)cc(OC)c1O	BCR signal inh inconclusive
CNC(=O)c1c(NC(=O)c2ccc(S(=O)(=O)N3CCCCC3C)cc2)sc2c1CCN(C)C2 (configuration not stated)	MCF10A rerep 21µM, SW480 rereplic inconclusive
